Drawing on PubChem BioAssay AID1814 (Broad Institute, 2009), this text covers activity score for 105 molecules.

Molecules are shown by their SMILES. The whole screen tested about 300,000 compounds, of which about 22,000 (7.3%) were called active. About 2% were inconclusive and are not listed. No stated cut-off is given here; in the data, active means activity score below about -60%; inconclusive means mostly about -28% to -61%; inactive means positive scores. Many of the other results were omitted from the sample, so actives are more common in it than they were.

This assay can be described thus: Activators working through SNCA 5'UTR binding (MLPCN) (AID 1814). The settings on record: alpha-synuclein 5'UTR reporter, activators screen; stronger effect = lower value; tested at 7.5 µM.
With `CC(C)(C)c1ccc(C(=O)NNC(=O)Cc2ccccc2)cc1`, the activity score is -84.3% (active).
To `CCCCOc1ccc(CSC(=N)N)cc1[N+](=O)[O-]` belongs -91.9% (active); to `CCCn1nnc2sc3c(c2c1=O)CCC(C)C3` (stereo not given), -131% (active).
Consider `C/C(=C\C(=O)c1ccccc1)Nc1cccc(O)c1`, for which the activity score was -246% (active).
To `O=C(NC1CCCCCCC1)c1cccs1` belongs -77.8% (active).
In the case of `FC(F)(F)Oc1ccc(-c2cn3cccnc3n2)cc1`, the activity score is -80.4% (active).
The same measure for `Cc1c(Cl)c([N+](=O)[O-])nn1Cc1ccc(C(=O)N/N=C\c2cc(Cl)ccc2O)o1`: 81.2% (inactive); for `COc1ccc(OCC(=O)Nc2cc(C)c(Cl)cc2OC)c([N+](=O)[O-])c1`: -102% (active); for `CCCOC1CCCN(C(=O)c2cc(COc3cncc(Cl)c3)on2)C1` (stereo not given): -219% (active).
Regarding `CC(=O)Nc1cccc(C(=O)OCC(=O)NCc2cc(C)c(O)c(C)c2)c1`, the activity score is -62.5% (active).
To `CC(=O)Nc1ccc(/C=N/NC(=O)c2cccs2)cc1` belongs -159% (active); to `CCc1c(C)nc2cc(-c3cccs3)[nH]n2c1=O`, -81% (active); to `O=C(Nc1ccc(F)cc1)c1cc2c(s1)CCCC2`, -165% (active).
To `CC(c1ccccn1)N(C)C(=O)c1ccc2nc(Cc3cccc(Cl)c3)oc2c1` (stereo not given) belongs -80.8% (active); to `CC(C)(C)C1CCc2c(sc3nc(SCC(N)=O)nc(N)c23)C1` (stereo not given), -196% (active); to `Cc1noc(C)c1CCC(=O)N1CCCC(CO)(Cc2ccccc2)C1` (stereo not given), -110% (active).
For the molecule `CC1Cc2ccccc2N1C(=O)CSc1nc2ccccc2o1` (stereo not given), the activity score is -87.9% (active).
The same measure for `CCC(CC)c1nnc(NC(=O)/C=C/c2ccco2)s1`: -153% (active).
`O=C(/C=C/c1ccc2c(c1)OCCO2)c1ccc(O)cc1`: the activity score is -260% (active).
To `O=C(c1cc(-c2ccccc2O)on1)N1CCCC1` belongs -142% (active); to `CC(=O)c1ccc(S(=O)(=O)N2CCN(C(=O)/C=C/c3ccc4ccccc4n3)CC2)cc1`, 62.4% (inactive); to `O=C(COc1ccccc1)Nc1ccc(F)cc1`, -69.2% (active).
Turning to `O=C(Nc1ccc(N2CCOCC2)nc1)c1c(F)cccc1F`, the activity score was -91.2% (active).
The same measure for `COc1cccc(NC(=O)C(=O)c2cn(CC(=O)N3CCOCC3)c3ccccc23)c1`: -77.7% (active); for `COc1cc(NC(=O)c2ccc(-c3csc(C)n3)cc2)c(OC)cc1Cl`: -64.4% (active); for `[O-][n+]1onc2c1CCc1[nH]c(-c3ccccc3)nc1-2`: -130% (active).
`CC(C)(C)c1ccc(C(=O)NCc2ccco2)cc1`: the activity score is -180% (active).
With `O=C(Nc1ccc2oc(-c3ccccc3F)nc2c1)c1ccco1`, the activity score is -128% (active).
To `Fc1cccc(Cl)c1CSc1ccc(-c2ccco2)nn1` belongs -172% (active).
The same measure for `CCS(=O)(=O)C1=NSC2=NC(=O)/C(=C\c3cc(C)n(-c4cccc(OC)c4)c3C)C(=N)N21`: -130% (active); for `O=C(c1cnn(-c2ccc(Cl)cc2)c1)c1ccccc1O`: -238% (active); for `Cc1ccc2nc(N3CCN(C(=O)c4ccco4)CC3)sc2c1`: -216% (active).
`CCN(CC)C(=O)C(=O)Nc1cccc(Br)c1`: the activity score was -75.5% (active).
Turning to `CN1C2CCC1/C(=C\c1ccccc1Cl)C(=O)/C2=C\c1ccccc1Cl`, the activity score was -89% (active).
The same measure for `CC(/C=N/NC(=O)c1cc(-c2ccc3ccccc3c2)n[nH]1)=C\c1ccco1`: -220% (active).
Turning to `COc1ccc(Nc2cc(=O)oc3ccccc23)cc1`, the activity score is -97.7% (active).
`COC(=O)c1sc(NC(=O)c2csc3c2CCCC3)nc1C`: the activity score is -228% (active).
Take `CC(=O)Oc1ccccc1C(=O)Nc1ncc([N+](=O)[O-])s1`: the activity score was -68.7% (active).
The same measure for `CC(=O)c1ccc(NC(=O)CCc2nnc3ccc(NCc4ccco4)nn23)cc1`: -95.3% (active); for `Cc1ccnc(NC(=O)c2ccc(NC(=O)c3ccco3)cc2)c1`: -164% (active).
The same measure for `O=C(/C(=C/c1cccc(Cl)c1)c1nc2ccccc2[nH]1)c1ccccc1`: -338% (active).
Consider `COc1cc2ccccc2cc1C(=O)Nc1ccccc1C`, for which the activity score is -118% (active).
The same measure for `COc1ccccc1C1=Nc2cccc3cccc(c23)N1`: -62.4% (active); for `CCC(=O)Nc1nc2ccccc2n1Cc1ccccc1C`: 65.5% (inactive); for `Cc1c(C(=O)N2CCCc3ccccc32)sc2nc(-c3ccccc3)cn12`: -83.5% (active).
The same measure for `COc1cc(SC)ccc1C(=O)NCCOc1ccccc1Cl`: -151% (active); for `O=C(CSc1ccc(-c2ccc(-n3cccn3)cc2)nn1)Nc1ccc([N+](=O)[O-])cc1`: -99.7% (active).
For the molecule `Cc1ccc(NC(=O)c2csc3c2CCCC3)cc1`, the activity score was -158% (active).
The same measure for `COc1ccc(C(=O)Nc2ccc(C3(C#N)CCCC3)cc2)cc1OC`: -120% (active); for `CCc1ccc(Oc2coc3cc(OC(=O)c4cc5ccccc5oc4=O)ccc3c2=O)cc1`: -67% (active).
The same measure for `Cc1c(NC(=O)c2coc(=O)c(Br)c2)c(=O)n(-c2ccccc2)n1C`: -75.7% (active); for `CS(=O)(=O)N1CCc2cc(C(=O)Nc3ccccc3Br)ccc21`: -124% (active).
The same measure for `CCCC(=O)N1c2ccc(-c3csc(N)n3)cc2CC1C` (stereo not given): -192% (active); for `CCOc1ccc(C(=O)Nc2nccs2)cc1[N+](=O)[O-]`: -123% (active); for `O=[N+]([O-])c1ccc2oc(-c3cccc(O)c3)nc2c1`: -91.7% (active).
In the case of `O=C(Cc1ccc(Br)cc1)N1CCN(c2ccccn2)CC1`, the activity score is -73.7% (active).
Consider `COc1ccc(C(=O)Cc2cnn(-c3ccccc3)c2)c(O)c1`, for which the activity score was -147% (active).
To `Cc1cccc(NC(=O)c2ccc3ccccc3n2)n1` belongs -103% (active); to `COc1ccc2nc(Nc3nc(-c4ccncc4)cs3)sc2c1`, -122% (active); to `COc1ccc(C(=NN)c2ccc(OC)cc2)cc1`, -133% (active).
To `Brc1ccccc1C1N=C(c2ccccc2)NO1` (stereo not given) belongs -157% (active); to `Cn1c(SCc2c(F)cccc2Cl)nnc1-c1cnccn1`, -126% (active).
To `Cc1ccc(S(=O)(=O)/N=C(/Nc2ccccn2)c2ccc(Cl)cc2)cc1` belongs -118% (active).
In the case of `CC(C)(C)c1ccc(NC(=O)NCc2ccco2)cc1`, the activity score was -123% (active).
Consider `COc1ccc(/C=C/C(=O)Nc2cccnc2)cc1OC`, for which the activity score was -72.4% (active).
As to `CN1CCN(CCCNC(=O)c2ccc(/C=C3\Oc4ccccc4N(Cc4ccc(Cl)cc4)C3=O)cc2)CC1`, the activity score was 96.5% (inactive).
To `Cc1ccc(O)c(CNc2nc3ccccc3[nH]2)c1` belongs -69.9% (active).
To `O=[N+]([O-])c1cccc(/C=N/Nc2ncc(Br)cn2)c1` belongs -194% (active); to `COc1ccc2occ(C(=O)c3ccc(N=C(C)N(C)C)cc3)c2c1`, -75.8% (active).
As for `O=C(NCc1ccccn1)c1cc2ccccc2oc1=O`, the activity score is -79.8% (active).
The same measure for `CN(C)c1ccc(/C=N/NC(=O)c2ccc(Cn3cc(Br)cn3)o2)cc1`: -69.3% (active); for `COc1ccc(Nc2ncnc3sc(C)cc23)cc1`: -159% (active); for `CC(C)(C)C(=O)Nc1ccc(C(=O)N/N=C/c2ccccc2OC(=O)c2ccc(Cl)cc2Cl)cc1`: 65.2% (inactive).
`Cc1cccc(-c2noc(-c3ccc(F)cc3)n2)c1`: the activity score is -101% (active).
To `Cc1ccc(OCC(=O)Nc2ccc(-c3nnc(-c4ccco4)o3)cc2)cc1` belongs -69.1% (active); to `COc1ccc(Nc2nnc(C)c3ccccc23)cc1`, -67.1% (active); to `COc1ccc(NC(=O)/C(Cl)=C(/Cl)S(=O)Cc2ccc(C)cc2)cn1` (stereo not given), 106% (inactive).
Consider `CCCc1cc(C(=O)Nc2ccc(C(=O)OC)cc2)cs1`, for which the activity score is -74% (active).
Consider `COc1ccc(/C=N/Nc2nc3ccccc3o2)cc1OC`, for which the activity score is -162% (active).
With `O=C(Nc1ccc(S(=O)(=O)N2CCOCC2)cc1)c1ccc2ncsc2c1`, the activity score was -76.4% (active).
The same measure for `O=c1c2c(nc3cc(-c4cccc(Cl)c4)[nH]n13)CCCC2`: 18.5% (inactive); for `Cc1ccc(OCCCC(=O)N2CCOCC2)c(C)c1`: -75.1% (active).
In the case of `O=C(Nc1cccc(O)c1)c1ccc(C(=O)c2ccccc2)o1`, the activity score is -120% (active).
To `COc1ccc(C(CC(=O)c2ccccc2)S(=O)(=O)c2ccccc2)cc1` (stereo not given) belongs -120% (active); to `Cc1cc(NC(=O)c2ccccc2C)no1`, -104% (active).
To `c1ccc(-n2ncc3c2ncn2c(C4CCCCC4)nnc32)cc1` belongs -128% (active); to `C[C@@H]1C[C@@H]2O[C@H]2/C=C\C=C\C(=O)Cc2c(Cl)c(O)cc(O)c2C(=O)O1`, -113% (active); to `O=C(/C=C/c1ccc([N+](=O)[O-])o1)NNC(=O)c1ccc(F)cc1`, -94.3% (active).
In the case of `CCc1nnc(NC(=O)/C=C/c2ccc(C)o2)s1`, the activity score was -74.1% (active).
Take `CC(C)COC(=O)c1ccc(NC(=O)C2C3C=CC(C3)C2C(=O)O)cc1` (stereo not given): the activity score was -101% (active).
To `O=[N+]([O-])/C=C/c1ccc2c(ccn2Cc2ccccc2)c1` belongs 84.5% (inactive); to `CC(C)Cc1cc(C(=O)NCCc2ccccc2)no1`, -169% (active); to `O=C(Nc1ncccc1O)c1ccc(C(=O)c2ccccc2)cc1`, -507% (active).
Turning to `COc1ccc(NC(=O)Nc2ccc3nsnc3c2)cc1`, the activity score was -138% (active).
In the case of `Cc1ccc(N=C2NC(=O)c3cccc([N+](=O)[O-])c32)cc1`, the activity score is -141% (active).
As for `COc1ccc(-c2csc(Nc3ccc(O)cc3)n2)cc1`, the activity score was -170% (active).
To `Cc1ccc(SCCSc2ncccn2)cc1` belongs -110% (active); to `COc1ccc(C2=NOC(C(=O)NCc3ccco3)C2)cc1OC` (stereo not given), 51.4% (inactive).
The same measure for `CN(c1ccc(O)cc1)c1nc(-c2cccnc2)cs1`: -137% (active).
To `Cc1nn(C(=O)c2ccoc2C)c(N)c1-c1ccccc1` belongs -109% (active); to `COc1cccc2[nH]c(C(=O)NCCc3ccccc3)cc12`, -162% (active).
Regarding `O=C(Nc1nc(-c2ccc3c(c2)OCO3)cs1)c1ccncc1`, the activity score was -99.5% (active).
To `O=C(Nc1ccc(OC(F)(F)F)cc1)c1ccc2c(c1)no[n+]2[O-]` belongs -72.3% (active); to `COc1cccc(OCC(=O)Nc2ccccc2C(N)=O)c1`, -126% (active).
To `O=C(Nc1ccc2c(c1)CCC2)c1ccc(Br)s1` belongs -159% (active).
